Source: PubChem BioAssay AID1851 (National Center for Advancing Translational Sciences (NCATS), 2009)
“And” between values parts separate entries of the source, which are not always exact repeats. Equal entries are not always repeated. The campaign covered roughly 16,000 compounds. About 4,000 (25%) were called active. About 26% were inconclusive and are not listed. These entries were drawn from the full list. Unmarked numbers belong to inactive results. The call rests on the fitted dose curve; in most records, active means well fitted curve in the direction sought with a large enough effect; inconclusive means small, poorly fitted or top-dose-only effect, or effect the other way; inactive means no such curve, though single readings can be large or run the other way.

Biological target: Cytochrome P450 2C9 (Homo sapiens) (UniProt P11712)
Sequence (P11712 whole entry, looked up): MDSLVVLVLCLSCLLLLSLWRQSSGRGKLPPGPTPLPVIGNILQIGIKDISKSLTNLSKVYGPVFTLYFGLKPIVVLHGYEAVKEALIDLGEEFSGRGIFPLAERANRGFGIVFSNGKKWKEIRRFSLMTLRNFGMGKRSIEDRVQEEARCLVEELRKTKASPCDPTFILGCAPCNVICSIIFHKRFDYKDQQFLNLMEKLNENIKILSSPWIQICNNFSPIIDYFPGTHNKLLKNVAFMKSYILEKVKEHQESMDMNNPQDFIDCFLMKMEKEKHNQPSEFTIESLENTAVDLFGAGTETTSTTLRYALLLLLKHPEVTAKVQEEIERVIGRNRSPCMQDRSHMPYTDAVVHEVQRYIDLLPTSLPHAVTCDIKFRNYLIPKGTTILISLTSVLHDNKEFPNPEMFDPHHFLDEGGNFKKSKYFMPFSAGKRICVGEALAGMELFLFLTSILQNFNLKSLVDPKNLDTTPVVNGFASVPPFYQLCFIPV
Assay: Cytochrome panel assay with activity outcomes
Conditions: recombinant CYP, pro-luciferin dealkylation, luminescence, p450-cyp2c9; series mostly up to 57.1 µM
On the % scale 0 is the no-effect control and ±100 the full control effect.

SMILES | AC50 | activity, negative = inhibition
CN(CCCNC(=O)c1cccn2c(=O)c3ccccc3nc12)Cc1ccccc1 | 17.8 µM (active) | 
CC1=C(C(=O)OCc2ccccc2)C(c2ccc3ccccc3c2)NC(=O)N1CCCCCC(=O)O (stereo not drawn) | 7.94 µM (active) | 
CCN1C(=O)C=CC1=O | inactive | 
O=C(c1cnccn1)N1CCC2(CC1)CN(c1cccc(-c3ccccc3)c1)C2 | inactive | 
COc1ccc2c(c1)c(CC(=O)O)c(C)n2C(=O)c1ccc(Cl)cc1 | inactive | 
COc1ccccc1N1CCN(CCN2C(=O)CC3(CCCC3)CC2=O)CC1 | inactive | 
COc1cccc(Nc2ncc3ncc(=O)n(C)c3n2)c1 | inactive | 
C[C@H]1CC(C)(C)C[C@@](OCCN2CCCCC2)(c2ccccc2)C1 |  | 5.46% [at 11.4 µM]
O=C(CCCc1ccccc1)N1CCN(c2ccc([N+](=O)[O-])cc2)CC1 | inactive | 
Cc1ccc(S(=O)(=O)ON=C2CCN(S(=O)(=O)c3ccccc3)CC2)cc1 | inactive | 
COc1cc(C2C(C(=O)c3ccc(C)o3)=C(O)C(=O)N2CCc2ccccc2)ccc1O (stereo not drawn) | 7.08 µM (active) | 
CCc1c2c(nc3ccc(OC)cc13)COC2 | inactive | 
CN(C)C(=O)c1ccc(-c2nccc(-n3ccnc3)n2)cc1 |  | 17.2% [at 2.29 µM]
CCCC1(C(=O)OC)C=C2C(=C(c3ccccc3)C(=O)C2C)CN1 (stereo not drawn) | 5.01 µM (active) | 
CC(C)NC[C@H](O)c1ccc(NS(C)(=O)=O)cc1 | inactive | 
C=CCC(NCc1ccco1)c1ccc(OC)cc1 (stereo not drawn) | inactive | 
O=C(O)/C=C/C(=O)Nc1ccc(F)cc1F | inactive | 
CCCCOc1cc(C[C@@H]2CNC(=O)N2)ccc1OC | inactive | 
CN(C)/C=C/C(=O)c1ccc(Cl)cc1 | inactive | 
COc1ccc2c(c1)C(=NN)c1cc(OC)ccc1-2 | 3.55 µM (active) | 
O=C(Nc1ccc(-c2csc(-c3ccccc3)n2)cc1)c1ccccc1Cl | inactive | 
Cc1cc(OC(=O)c2ccc(Cl)cc2)cc(=O)n1C | 25.1 µM (active) | 
CN(C)/C(CN1CCN(C=O)CC1)=C1\N=C(c2ccccc2)OC1=O | inactive | 
Cc1ccc(S(=O)(=O)NC(=O)OC23COCN2COC3)cc1 |  | -0.0498% [at 11.4 µM]

SMILES | AC50 | activity, negative = inhibition
CCOc1ccc(NC(=S)N(Cc2ccc(Cl)cc2)Cc2ccco2)cc1 | 10 µM (active) | 
O=C1C=C(c2cccs2)CC(c2cccs2)C1n1cnc([N+](=O)[O-])c1 (stereo not drawn) | 14.1 µM (active) | 
C=CCn1c(Cc2c[nH]c3ccccc23)nnc1SCC(=O)NCc1ccccc1 | 14.1 µM (active) | 
O=C(CSCc1cccc(Br)c1)N/N=C/c1ccc2c(c1)OCO2 | 10 µM (active) | 
COc1cc(OC)c2c(c1Cl)O[C@@]1(C2=O)[C@H](C)CC(=O)C[C@@H]1OC | inactive | 
CNc1nc(-c2ccoc2)nc2ccccc12 |  | 13% [at 2.29 µM]
CCc1cccc(C)c1NC(=O)CSc1nc2ccc(N3C(=O)c4ccccc4C3=O)cc2s1 | 3.55 µM (active) | 
O=C(NC(Cc1ccccc1)C(=O)O)/C(=C\c1ccco1)NC(=O)c1ccc(Br)cc1 (stereo not drawn) | 15.8 µM (active) | 
CCCC/C=C/C(NC(=O)c1ccco1)c1ccccc1 (stereo not drawn) | 15.8 µM (active) | 
COc1ccccc1NC(=O)c1nc[nH]c1C(=O)Nc1ccccc1OC | inactive | 
Cc1cc(C)n2nc(SCc3cc(=O)oc4ccc5ccccc5c34)nc2n1 | 8.91 µM (active) | 
Cn1c2c(c(=O)n(C)c1=O)C1(C(=O)Nc3ccccc31)C(C#N)=C(N)O2 (stereo not drawn) | inactive | 
O=C(CC1C(=O)N(c2ccc(Cl)cc2)C(=S)N1CCc1ccncc1)Nc1ccc(F)cc1 (stereo not drawn) | 0.0631 µM (active) | 
COc1ccc(C(=O)N2CCC3(CC2)CN(C(=O)NC(C)C)C3)cc1 | inactive | 
C[C@@H]1NCC[C@H](CC(=O)O)[C@H]1CC(=O)O |  | -13.5% [at 11.4 µM]
Cc1cc(C)nc(Nc2n[nH]c(COc3ccc4ccccc4c3)n2)n1 | inactive | 
O=C(O)c1nn(-c2ccccc2-c2n[nH]c(=O)[nH]c2=O)c(=O)[nH]c1=O |  | -7.45% [at 11.4 µM]
CCCN[C@@H](C)C(=O)Nc1ccccc1C | inactive | 
COc1ccccc1N1CCN(C[C@@H](C(=O)NC(C)(C)C)c2ccccc2)CC1 | inactive | 
O=C1CCCc2ccccc2N1Cc1cccc(Cl)c1 | 5.01 µM (active) | 
O=c1[nH]c2[nH]c(=S)[nH]c(=S)c2[nH]1 | 1.26 µM (active) | 
COc1ccc(-c2cc(C(F)(F)F)nc(NCc3cccnc3)n2)cc1 | 5.62 µM (active) | 
COc1ccc(-c2cc(C3CCN(c4ccc(C(C)=O)cc4[N+](=O)[O-])CC3)[nH]n2)cc1 | 7.94 µM (active) | 
Cc1nc2c(ccc3nc(NC(=O)c4ccc5c(c4)OCCO5)sc32)s1 | 0.708 µM (active) | 

SMILES | AC50 | activity, negative = inhibition
Cc1c(C(=O)Nc2nccs2)sc2nc(-c3cccs3)cc(C(F)(F)F)c12 | 3.16 µM (active) | 
OC[C@@H]1O[C@H](O)[C@@H](Cl)[C@H](O)[C@@H]1O | inactive | 
COc1ccc(OCc2nnc(SCC(=O)O)n2N)cc1 | inactive | 
Cc1cnc(CNc2ncncc2-c2ccc3c(c2)OCO3)cn1 |  | 15.7% [at 2.29 µM]
O=C(CCCN1CCC(O)(c2ccc(Br)cc2)CC1)c1ccc(F)cc1 | inactive | 
CO[C@@H]1COC(=O)[C@H]2CCCN2C(=O)C/C=C\[C@@H](C)[C@H](OC)COC(=O)[C@H]2CCCN2C(=O)C/C=C\[C@H]1C |  | -0.816% [at 11.4 µM]
Cc1ccc(C(c2nnnn2C2CCCC2)N2CCN3CCCC3C2)cc1 (stereo not drawn) | inactive | 
CCCCc1ccc(NC(=S)NCc2cccs2)cc1 | 12.6 µM (active) | 
COCCNC(=O)c1onc(CSc2cccc(Cl)c2)c1C(=O)O | 3.98 µM (active) | 
CN(C)Cc1ccccc1-c1nc(N2CCOCC2)c2ccccc2n1 |  | 5.66% [at 2.29 µM]
N#Cc1c2n(c3c(=S)nc[nH]c13)CCCCC2 | 17.8 µM (active) | 
COC(=O)[C@@]1(Cc2ccccc2)[C@H]2c3cc(C(=O)N4CCCC4)n(Cc4ccc(OC)c(OC)c4)c3C[C@H]2CN1C(=O)c1ccccc1 | 1.26 µM (active) | 
COc1ccccc1OC[C@H](O)COC(N)=O | inactive | 
O=C1C[C@@H](O)[C@@H](O)[C@H]2[C@@H]3C(=O)N(c4cccc(Oc5ccccc5)c4)C(=O)[C@@H]3CC[C@H]12 |  | -10.3% [at 11.4 µM] and 1.22% [at 11.4 µM]
CCN1CCN(CCCNC(=O)c2cc3cc4ccc(OC)cc4nc3o2)CC1 | inactive | 
COC(=O)C/C=C\[C@@H](C)[C@@H](/C=N\O[C@@H](C)CN1CCCCc2nc(C)c(C)cc21)NS(=O)(=O)c1ccc(C)cc1 |  | -13.5% [at 11.4 µM]
Cc1cccc(CNc2cc(-c3ccc(N(C)C)cc3)ncn2)c1 |  | -14.7% [at 2.29 µM]
COC(=O)C(C)(C(=O)OC)c1ccc([N+](=O)[O-])cn1 | inactive | 
COc1ccc(C=Nc2c(O)ccc3ccccc23)cc1OC |  | -1.31% [at 11.4 µM]
CCN(CC)CCC[C@H](C)Nc1c2ccc(Cl)cc2nc2ccc(OC)cc12 | inactive | 
Cc1c(N(C)CS(=O)(=O)O)c(=O)n(-c2ccccc2)n1C |  | -0.666% [at 25.6 µM]
CCCNc1c(F)c(F)c2c(C)c3ccccc3nc2c1F | 15.8 µM (active) | 
CN1CCC[C@@H](CC2c3ccccc3Sc3ccccc32)C1 | inactive | 
COc1cc(OC)nc(NC(C)=O)n1 | inactive | 

SMILES | AC50 | activity, negative = inhibition
CC(=O)OC[C@@H]1O[C@@H](O/N=C2/C[C@@H](O)[C@@H](O)[C@@H]3[C@H]4C(=O)N(c5ccc(F)cc5F)C(=O)[C@@H]4CC[C@@H]23)[C@H](OC(C)=O)[C@H](OC(C)=O)[C@@H]1OC(C)=O |  | 18.5% [at 11.4 µM]
CCNC(=O)CSc1nnc(C2CC2)n1-c1ccccc1 | inactive | 
C=C(CC)C(=O)c1ccc(OCC(=O)O)c(Cl)c1Cl | 0.631 µM (active) | 
COC(=O)[C@@]1(Cc2ccccc2)[C@@H]2C(=CC(=O)[C@H]2CC(=O)C(=O)N(C)C)CN1C(=O)c1ccccc1 | inactive | 
O=S(=O)(O)c1nc2ccccc2n1Cc1ccccc1 | 25.1 µM (active) | 
O=C(Cc1ccccc1)NCCSCc1ccc(Cl)cc1 | 3.98 µM (active) | 
O=C(c1cc(Cl)c(=O)n(Cc2ccc(Cl)cc2)c1)N1CCOCC1 | inactive | 
CC(C)CN1CC[C@@]2(CCCN(C(=O)c3cc(C(F)(F)F)cc(C(F)(F)F)c3)C2)C1 | inactive | 
CCOCC(=O)Nc1cc(C(=O)Nc2cccc(C)c2C)ccc1Cl | inactive | 
Cc1ccc(OCC(=O)NNC(=O)CCC(=O)NCc2ccccc2)cc1 | inactive | 
Cn1c(=O)c2c(nc(Cc3ccccc3)n2CC(=O)O)n(C)c1=O |  | -4.06% [at 11.4 µM]
COC(=O)c1cc(=O)n(C2CC2)c(=NC2CC2)s1 | inactive | 
COc1ncc2nc(CCc3ccccc3)c(=O)n(CCC#N)c2n1 | inactive | 
COC(=O)[C@@]1(Cc2ccccc2)[C@H]2c3cc(C(=O)N4CCCC4)n(Cc4ccc(O)c(OC)c4)c3C[C@H]2CN1C(=O)c1ccccc1 | 2.51 µM (active) | 
Cc1cc(NC(=O)c2ccc(S(=O)(=O)Nc3ccccc3)cc2)no1 | 2.24 µM (active) | 
CCCOc1ccc(C(=O)OCCN(CC)CC)cc1N | inactive | 
COc1ccccc1N1CCN(CCCCN2C(=O)CCC2=O)CC1 | 3.98 µM (active) | 
O=C(CSc1c[nH]c2ccccc12)N1CCOCC1 | inactive | 
Nc1ncnc2c1ncn2C1CCCC1 | inactive | 
O=C(O)C1C2C=CC3(CN(Cc4ccccn4)C(=O)C13)O2 (stereo not drawn) | inactive | 
O=C(NC12CC3CC(CC(C3)C1)C2)N1CCN(c2nc(-c3ccccc3)cs2)CC1 | 12.6 µM (active) | 
